# Rows were chosen to be rich in hits. Some 2% of all compounds tested hit in one or more screens of this group.
# aSyn rescue: inhibitors of alpha-synuclein toxicity in yeast | Yeast expressing alpha-synuclein, growth rescue, BacTiter-Glo, 24 h | Potency, µM (titrated, usually from 46.1 µM), without a hit: at the top dose growth rescue (activation), most hits filed as activators | 0.14% of 370,000 active | AID 652106; further: % of control where 0% means no effect; nearly all actives have a fitted effect of over 65% in size
#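 Rescue of yeast growth: cells expressing toxic alpha-synuclein, induced in galactose at OD600 0.02, incubated with compound 24 h at 30 C. ATP luminescence quantified growth; inhibitors of toxicity appear as activators.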
# TDP43 rescue: rescues yeast growth from TDP-43 toxicity. TDP-43 expressing yeast growth rescue, BacTiter-Glo, 24 h. Potency, µM (titrated, usually from 46.1 µM), without a hit: at the highest dose growth rescue (activation), usual class: activators. 1.8% of 410,000 active; further: % of control where 0% means no effect; nearly all actives have a fitted effect of over 50% in size
#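 Cell-based yeast growth screen: TDP-43 expression induced in galactose, inoculum OD600=0.02 after raffinose pregrowth to mid-log. Read-out BacTiter-Glo luminescence at 24 hr, 30 deg C; inhibition of toxicity seen as signal increase.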
# MBNL1-CUG inh: blocks human MBNL1 binding to CUG repeat RNA | TR-FRET MBNL1-His/biotin-(CUG)12 binding, 665/545 ratio | Potency, µM (titrated, usually from 57.5 µM), inactives show at the highest dose activity change, negative = inhibition, most hits filed as inhibitors | 0.036% of 280,000 active | AID 2675; active means well fitted inhibition curve with a large enough effect in the signal ratio, with a control signal flat, not every such curve was filed as active; inconclusive means small, poorly fitted or top-dose-only effect, or effect the other way, or a change in a side signal; inactive means no such curve, though single readings can be large or run the other way; the % refers to the signal ratio; further: on the % scale 0 is the no-effect control and ±100 the full control effect
# Target sequence (Q9NR56 whole entry, looked up): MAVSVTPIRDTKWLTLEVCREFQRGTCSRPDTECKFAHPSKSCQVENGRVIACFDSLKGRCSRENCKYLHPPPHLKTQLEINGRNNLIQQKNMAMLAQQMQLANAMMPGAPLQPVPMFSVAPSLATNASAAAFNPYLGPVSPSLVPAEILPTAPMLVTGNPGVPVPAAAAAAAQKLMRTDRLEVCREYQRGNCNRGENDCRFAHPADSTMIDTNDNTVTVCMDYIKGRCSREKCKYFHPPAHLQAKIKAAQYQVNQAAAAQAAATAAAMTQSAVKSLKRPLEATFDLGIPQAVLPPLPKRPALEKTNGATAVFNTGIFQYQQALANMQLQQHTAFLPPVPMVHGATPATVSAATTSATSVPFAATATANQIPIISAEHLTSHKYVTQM
#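 MBNL1-His + Biotin-(CUG)12, cpd titration 92 nM–58 uM; Tb anti-His Ab 0.055 ng/ul, SA-XL665 5 nM (final); 60 min RT; ratiometric 665/545 nm, Ex 340 nm; normalized to buffer and full-complex controls.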
# FUS suppressor: FUS proteinopathy suppression in yeast | S. cerevisiae FUS-expressing, growth rescue, OD600, 24 h | Potency, µM (series often up to 76.6 µM), actives largely listed as activators | 0.24% of 390,000 active | AID 1347120;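 further: plate controls were DMSO vehicle for no effect and reference control for full effect; nearly all actives have a fitted effect of over 55% in size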
#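 Restored growth of FUS-toxic S. cerevisiae, read as 600 nm absorbance after 24 h at 30C in galactose medium (starting OD 0.005). Controls CP55940 and DMSO.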
# Abeta yeast res: compounds reversing amyloid beta toxicity in yeast; Potency, µM (titrated, usually from 46.1 µM), actives largely listed as activators; 0.063% of 410,000 active; yeast expressing A-beta42, growth rescue, OD600, 48 h; response scale: 0% DMSO, 100% iron-clioquinol control; AID 1347071; further: nearly all actives have a fitted effect of over 55% in size
#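 Growth rescue measured by 600 nm absorbance after 48 h yeast culture at 30 C with compound. Values normalized between DMSO and an equimolar ferric chloride plus clioquinol control.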
# GRP78 ERSR act: inducers of ER stress response in human glioma cells; U87-MG GRP78 promoter luciferase reporter, 16 h; Potency, µM, without a hit: top-dose activation, usual class: activators; 0.02% of 420,000 active; further: series mostly up to about 76 µM; % of control where 0% means no effect; nearly all actives have a fitted effect of over 35% in size
#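 Stably transfected U87-MG glioma cells carrying a GRP78-based luciferase sensor; 16 h compound incubation. Luminescence end-point read 10 min after Bright-Glo addition at room temperature.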
# An asterisk follows results filed as active; i = inactive; ? = inconclusive; · = not tested or not shown; [ ] = remark or other dose. Unless noted, the call rests on the fitted dose curve; in most records, active means well fitted curve in the direction sought with a large enough effect; inconclusive means small, poorly fitted or top-dose-only effect, or another doubt; inactive means no such curve, though single readings can be large; an effect the other way counts as inactive or inconclusive. Potency means the concentration at half of the fitted maximal effect.
SMILES,aSyn rescue,TDP43 rescue,MBNL1-CUG inh,FUS suppressor,Abeta yeast res,GRP78 ERSR act
Nc1c(C(=O)NC2CCCC2)c2nc3ccccc3nc2n1CC1CCCO1 (centres undefined),-2.1%,12.6µM*,16.6%,?,i,-4.8%
Nc1ccc(Cl)cc1C(=O)c1ccccc1Cl,?,20µM*,2.4%,i,i,-5.2%
COC(=O)C1=C(c2cc3ccccc3s2)C[C@@H]2CC[C@H]1N2C(=O)NCc1ccc(F)cc1,?,10µM*,·,?,i,-6.0%
c1ccc(N2CCN(c3ncnc4c3nc3n4CCCC3)CC2)cc1,·,?,·,i,i,-2.0%
O=c1c2ccccc2[nH]c(=S)n1-c1cccc(C(F)(F)F)c1,?,6.31µM*,·,i,i,0.2%
CC(C)Oc1cccc(NC(=O)c2ccccc2C(F)(F)F)c1,·,·,·,·,·,-2.6%
COC(=O)C1=C(c2ccc(Cl)c(C(F)(F)F)c2)C[C@@H]2CC[C@H]1N2C(=O)NCCO,2.8%,-1.2%,·,i,i,-2.4%
Cc1oc(-c2ccccc2)nc1CN1C(=O)CN=C(c2ccccc2)c2ccccc21,-6.5%,?,37.1%,i,i,-4.2%
COc1ccc2c(c1)c(C(=O)O)c(C)n2CC(C)C,15.1%,4.5%,-2.3%,i,i,-2.4%
CN1Cc2ccccc2-n2nncc2C1,-2.2%,5.4%,·,i,i,-1.5%
C=CCn1c(O)c(C(CC)=NCCC2=CCCCC2)c(=O)[nH]c1=O,·,17.8µM*,-3.1%,i,i,-2.1%
O=C(Nc1ccc(F)cc1F)c1cccn(Cc2ccccc2)c1=O,4.6%,1.2%[9.22 µM],15.9%,i,i,0.9%
Cc1cc(O)c2c(c1)OC(C)(C)C1=C2CC(C)CC1 (centres undefined),22.2%,12.6µM*,-2.3%,i,i,-5.3%
C=C(C=O)C[C@@H]1C[C@H](O)C2OC3C[C@]4(C)OC5/C=C\CC6OC7C(CC=CCC6OC5CCCC4OC3CC2O1)OC1CC2OC3CC(=O)OC3C[C@@H](C)C[C@@]2(C)OC1C[C@@H]7C (some centres undefined),-0.2%,22.4µM*,-12.8%,i,i,-11.0%
ClCCN(CCCl)/C(=C\c1ccccc1)c1ccnc2ccccc12,·,·,·,·,·,1.5%
Nc1ccc(Br)cc1C(=O)c1ccccc1,?,15.8µM*,5.7%,i,i,-2.1%
Cc1cc(O)c2c3c(c(=O)oc2c1)CCC(C)C3 (centres undefined),-20.4%,0.2%,8.6%,i,i,1.6%
O=C(O)CCC(=O)NCCC1=c2ccccc2=N/C1=C\c1c(O)n(Cc2ccc(F)cc2)c(=S)[nH]c1=O,-5.7%,-1.9%,8.6%,20µM*,i,-6.4%
Cc1ccc2n1Cc1cnnn1-c1ccccc1-2,1.2%,10µM*,·,i,i,1.8%
Cc1ccc(F)cc1NC(=O)c1ccc(Cn2nc(N3CCN(c4ccccc4)CC3)ccc2=O)o1,·,25.1µM*,·,?,i,-4.6%
Nc1ccc(Cl)cc1C(=O)c1ccccc1,5.9%,-2.4%[0.397 µM],8.0%,i,i,-3.8%
Cc1ccc(NC(=O)COc2ccc(-c3nn(C)c(=O)c4ccccc34)cc2)cc1,·,?,·,i,i,-0.2%
CCCc1cc(N2CCN(c3cccc(C)c3C)CC2)n2cnnc2n1,·,15.8µM*,·,i,i,-3.0%
COC(=O)C1=C(c2ccc(Cl)c(C(F)(F)F)c2)C[C@@H]2CC[C@H]1N2C(=O)NCc1ccco1,1.4%,22.4µM*,·,i,i,-5.7%
CN1c2ccc([N+](=O)[O-])cc2CC2(C(=O)NC(=O)N(c3ccc(Br)cc3)C2=O)C1c1ccccc1 (centres undefined),12.2%,-9.4%,17.4%,17.8µM*,i,-5.5%
SMILES,aSyn rescue,TDP43 rescue,MBNL1-CUG inh,FUS suppressor,Abeta yeast res,GRP78 ERSR act
Nc1c(C(=O)NCC2CCCO2)c2nc3ccccc3nc2n1Cc1ccco1 (centres undefined),-0.6%,-6.6%,11.5%,i,i,-2.7%
COc1cc(O)c(C(=O)O)c(-c2cc(O)c(O)cc2C)c1,14.1µM*,17.3%,2.8%,i,?,3.3%
O=c1c2ccccc2nc(-c2ccc([N+](=O)[O-])cc2)n1-c1ccccc1,-1.1%,0.0%,?,i,i,-3.1%
CCC(=O)CC(c1ccccc1)c1c(O)c2ccccc2sc1=O (centres undefined),-17.3%,25.1µM*,-13.8%,i,i,1.6%
C=CCC1(C(C)CCC)C(=O)NC(=O)NC1=O (centres undefined),·,·,·,·,·,-3.1%
COc1ccc(N2C(=O)C(Cl)=C(N3CCN(Cc4ccccc4)CC3)C2=O)cc1,-2.6%,-24.3%,?,i,i,-7.7%
Cc1ccc(NC(=O)CCSc2nnc(Cc3ccccc3)o2)cc1,5.2%,17.8µM*,11.9%,·,i,-3.5%
O=C1C(Cl)=C(N2CCCCCC2)C(=O)N1c1ccccc1,1.8%,11.2µM*,?,i,i,-2.7%
CCC(=Nc1ccc(OC)cc1OC)c1c(O)n(C2CCCCC2)c(=O)[nH]c1=O,-12.3%,15.8µM*,17.0%,?,i,-6.3%
C[C@@H]1C(=O)OC2C[C@@]34[C@H]5C[C@@H](C(C)(C)C)[C@@]36C(O)C(=O)O[C@H]6O[C@@]4(C(=O)O5)[C@]21O (some centres undefined),·,·,·,·,·,-2.3%
COC(=O)C1=C(c2ccc(OC(F)(F)F)cc2)C[C@@H]2CC[C@H]1N2C(=O)NCCOc1ccccc1,2.9%,?,·,?,i,-3.5%
CC(=O)Oc1c2c(c(CC=C(C)C)c3c1C(=O)C1=CC4CC5C(C)(C)OC(C/C=C(\C)C(=O)O)(C4=O)[C@]15O3)OC(C)(CCC=C(C)C)C=C2 (some centres undefined),·,·,·,·,·,-11.4%
O=C(Nc1ccc2c(c1)OCCO2)c1cccn(Cc2cccc(F)c2)c1=O,·,35.5µM*,·,i,i,1.0%
Cc1ccc(-c2cc(C(F)F)n3ncc(C(=O)N4CCc5ccccc5C4)c3n2)cc1,-2.3%,15.8µM*,4.8%,i,i,-1.7%
CN[C@H]1C[C@@H](N)[C@H](O)[C@@H](O[C@@H]2O[C@H](CO)[C@H](O)[C@@H]3O[C@]4(O[C@@H]23)O[C@H]([C@@H](N)CO)[C@H](O)[C@@H](O)[C@H]4O)[C@@H]1O,·,·,·,·,·,-6.8%

# From PubChem
